# PubChem BioAssay AID2284172 (EPA ToxCast)
# Active and inactive are the calls of the source. The calls were made as follows: active = hit-call score of the fitted dose curve at least 0.9, where 1 is the maximum; inactive = score below 0.9.
# Target: Voltage-dependent L-type calcium channel subunit alpha-1C (Rattus norvegicus) (UniProt P22002)
# Experiment: ERF_FR_IC_rCACNA1C_Dihydropyridine: Eurofins (ERF) Calcium Ion Channel Binding (Dihydropyridine Site) LeadHunter Assay for rat Cav1.2 (L-type), conducted at France lab site
# Procedure: ERF_FR_IC_rCACNA1C_Dihydropyridine is a biochemical, single-readout assay that uses extracted gene-proteins in a cell-free assay. Measurements were taken 1.5 hour after chemical dosing in a 96-well plate. See Cav1.2 (L-type) Rat Calcium Ion Channel Binding (Dihydropyridine Site) Assay, Cerep.ERF_FR_IC_rCACNA1C_Dihydropyridine is an assay component calculated from the ERF_FR_IC_rCACNA1C_Dihydropyridine assay. It is designed to measure radioligand binding using a type of binding reporter as detected by scintillation counting with radiometry technology.Data from the assay component ERF_FR_IC_rCACNA1C_Dihydropyridine was analyzed at the assay endpoint, ERF_FR_IC_rCACNA1C_Dihydropyridine, in the positive analysis fitting direction relative to DMSO as the negative control and baseline of activity. Using a type of binding reporter, loss-of-signal activity can be used to understand changes in binding as they relate to gene CACNA1C. To generalize the intended target to other relatable targets, this assay endpoint is annotated to the ion channel intended target family, where the subfamily is voltage gated (Calcium).
# Rat brain cells are incubated for 90 minutes at room temprature with [3H]nitrendipine (0.25 nM) ligand and Nitrendipine as control inhibitor. Test Sample Requirements: Minimum for 1) Screen: 60 ul of 10 mM stock -OR- 1 mg (pre-weighed) for 10 uM final testing. […]
# Voltage-dependent L-type calcium channel subunit alpha-1C (Rattus norvegicus), sequence (P22002 whole entry, looked up): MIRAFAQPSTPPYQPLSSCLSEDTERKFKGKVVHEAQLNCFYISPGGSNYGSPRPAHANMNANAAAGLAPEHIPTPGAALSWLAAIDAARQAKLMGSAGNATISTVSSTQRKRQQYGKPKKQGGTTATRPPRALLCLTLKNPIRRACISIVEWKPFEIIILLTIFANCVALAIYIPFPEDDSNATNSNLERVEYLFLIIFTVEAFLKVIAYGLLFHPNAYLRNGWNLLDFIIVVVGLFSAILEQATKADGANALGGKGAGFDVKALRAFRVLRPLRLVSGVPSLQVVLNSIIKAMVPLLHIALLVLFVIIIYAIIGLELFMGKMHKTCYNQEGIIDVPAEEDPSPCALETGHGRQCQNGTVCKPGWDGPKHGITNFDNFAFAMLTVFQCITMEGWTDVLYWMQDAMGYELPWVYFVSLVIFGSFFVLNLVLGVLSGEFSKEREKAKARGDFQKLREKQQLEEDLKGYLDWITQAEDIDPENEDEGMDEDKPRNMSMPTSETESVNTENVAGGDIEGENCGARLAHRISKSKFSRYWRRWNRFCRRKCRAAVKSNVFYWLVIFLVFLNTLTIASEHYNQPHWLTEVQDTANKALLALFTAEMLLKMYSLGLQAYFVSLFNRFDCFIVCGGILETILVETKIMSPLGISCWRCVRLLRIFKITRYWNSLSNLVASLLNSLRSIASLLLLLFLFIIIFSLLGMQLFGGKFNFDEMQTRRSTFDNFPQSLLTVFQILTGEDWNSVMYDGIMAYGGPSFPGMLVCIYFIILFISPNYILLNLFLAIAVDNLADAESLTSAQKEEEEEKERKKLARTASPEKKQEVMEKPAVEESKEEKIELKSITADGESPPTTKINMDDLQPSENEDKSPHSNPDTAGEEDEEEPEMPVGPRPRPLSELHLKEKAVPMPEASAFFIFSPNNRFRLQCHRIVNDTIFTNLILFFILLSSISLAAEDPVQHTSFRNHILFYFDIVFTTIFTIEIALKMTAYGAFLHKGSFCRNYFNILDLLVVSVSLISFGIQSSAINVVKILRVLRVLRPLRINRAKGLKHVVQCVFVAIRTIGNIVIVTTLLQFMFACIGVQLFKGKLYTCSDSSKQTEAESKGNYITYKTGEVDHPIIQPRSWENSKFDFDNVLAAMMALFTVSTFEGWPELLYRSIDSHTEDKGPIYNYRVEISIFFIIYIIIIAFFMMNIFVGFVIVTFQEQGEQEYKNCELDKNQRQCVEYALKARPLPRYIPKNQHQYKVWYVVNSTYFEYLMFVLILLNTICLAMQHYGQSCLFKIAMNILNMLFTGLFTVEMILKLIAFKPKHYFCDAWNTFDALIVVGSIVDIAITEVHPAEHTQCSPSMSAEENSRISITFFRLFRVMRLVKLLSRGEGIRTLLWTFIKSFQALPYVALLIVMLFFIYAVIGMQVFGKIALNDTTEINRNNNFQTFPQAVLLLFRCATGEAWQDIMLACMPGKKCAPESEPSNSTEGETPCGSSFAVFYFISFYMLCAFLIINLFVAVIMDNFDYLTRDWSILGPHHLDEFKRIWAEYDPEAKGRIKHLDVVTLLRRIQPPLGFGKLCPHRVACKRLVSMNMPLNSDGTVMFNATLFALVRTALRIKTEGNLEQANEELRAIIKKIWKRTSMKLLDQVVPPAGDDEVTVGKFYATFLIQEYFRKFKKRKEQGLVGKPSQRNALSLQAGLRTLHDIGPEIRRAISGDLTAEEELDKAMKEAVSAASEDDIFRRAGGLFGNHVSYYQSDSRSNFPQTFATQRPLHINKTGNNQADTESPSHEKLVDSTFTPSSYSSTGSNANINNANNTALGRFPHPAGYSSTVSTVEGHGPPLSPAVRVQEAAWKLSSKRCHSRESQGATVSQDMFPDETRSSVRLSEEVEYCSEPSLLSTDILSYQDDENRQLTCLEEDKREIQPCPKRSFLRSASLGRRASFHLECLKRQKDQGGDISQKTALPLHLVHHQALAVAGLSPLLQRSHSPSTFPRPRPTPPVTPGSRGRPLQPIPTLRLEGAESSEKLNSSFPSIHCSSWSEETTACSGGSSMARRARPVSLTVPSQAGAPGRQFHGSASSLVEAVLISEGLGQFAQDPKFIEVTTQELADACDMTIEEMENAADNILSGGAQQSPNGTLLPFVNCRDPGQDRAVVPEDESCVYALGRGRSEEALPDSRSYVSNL
smiles,measurement,value
COc1cc(CCC(=O)CC(=O)CCc2ccc(O)c(OC)c2)ccc1O,AC50,3.16 µM (active)
